The record followed here is PubChem BioAssay AID894 (National Center for Advancing Translational Sciences (NCATS), 2007).

Screen size: about 150,000 compounds; about 6,500 (4.3%) were called active. About 12% were inconclusive and are not listed. Many of the other results were omitted from the sample, so actives are more common in it than they were. Values without a mark were called inactive. The call rests on the fitted dose curve; in most records, active means well fitted inhibition curve with a large enough effect (not every such curve was filed as active); inconclusive means small, poorly fitted or top-dose-only effect, or another doubt; inactive means no such curve, though single readings can be large or run the other way.
On the % scale 0 is the no-effect control and ±100 the full control effect; potency means the concentration at half of the fitted maximal effect.

15-hydroxyprostaglandin dehydrogenase [NAD(+)] (Homo sapiens), sequence (P15428 whole entry, looked up): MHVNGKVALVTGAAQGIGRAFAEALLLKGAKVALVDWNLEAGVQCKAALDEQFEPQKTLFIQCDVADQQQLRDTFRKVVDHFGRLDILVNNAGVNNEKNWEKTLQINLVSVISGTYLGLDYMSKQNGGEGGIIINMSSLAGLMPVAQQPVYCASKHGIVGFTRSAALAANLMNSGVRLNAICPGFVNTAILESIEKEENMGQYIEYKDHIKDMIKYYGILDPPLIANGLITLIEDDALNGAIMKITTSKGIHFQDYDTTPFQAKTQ

For the experiment, the target named is 15-hydroxyprostaglandin dehydrogenase [NAD(+)] (Homo sapiens) (UniProt P15428). The experiment in a line: qHTS Assay for Inhibitors of HPGD (15-Hydroxyprostaglandin Dehydrogenase). Conditions: purified HPGD, NADH fluorescence kinetic, PGE2 substrate; activity change, negative = inhibition: hits give low values. The source says:
Human 15-Hydroxyprostaglandin dehydrogenase (HPGD) catalyzes the inactivation of prostaglandin E2, and plays a major role in cancer biology by antagonizing the oncogenic potential of cyclooxygenase type 2 (COX2). Assays are available, based on absorbance/fluorescence increase of NADH with the substrate 15-OH prostaglandin E2. References 1. Myung SJ, Rerko RM, Yan M, Platzer P, Guda K, Dotson A, Lawrence E, Dannenberg AJ, Lovgren AK, Luo G, Pretlow TP, Newman RA, Willis J, Dawson D, Markowitz SD. 15-Hydroxyprostaglandin dehydrogenase is an in vivo suppressor of colon tumorigenesis. […] 2. Yan M, Rerko RM, Platzer P, Dawson D, Willis J, Tong M, Lawrence E, Lutterbaugh J, Lu S, Willson JK, Luo G, Hensold J, Tai HH, Wilson K, Markowitz SD. 15-Hydroxyprostaglandin dehydrogenase, a COX-2 oncogene antagonist, is a TGF-beta-induced suppressor of human gastrointestinal cancers. Proc Natl Acad Sci U S A. 2004 Dec 14;101(50):17468-73. 3. Yang L, Amann JM, Kikuchi T, Porta R, Guix M, Gonzalez A, Park KH, Billheimer D, Arteaga CL, Tai HH, Dubois R, Carbone DP, Johnson DH. Inhibition of Epidermal Growth Factor Receptor Signaling Elevates 15-Hydroxyprostaglandin Dehydrogenase in Non-Small-Cell Lung Cancer. Cancer Res. 2007 Jun 15;67(12):5587-5593. Inhibition of HPGD activity was screened by utilizing prostaglandin as an electron donor and NAD+ as an electron acceptor/cofactor. An increase in the fluorescence intensity due to conversion of NAD+ to NADH was used to measure the enzyme activity. NIH Chemical Genomics Center [NCGC] Structural Genomics Consortium [SGC]
Buffer: 50 mM Tris-HCl, 0.01% Tween 20, pH 8. Enzyme Buffer: 50 mM Tris-HCl, 0.5 mM NAD+ and 0.01% Tween 20, pH 8. Reagents/Controls: Buffer in columns 3 and 4 as negative control (no enzyme). Substrate/cofactor solution: 1 mM NAD+ and 30 uM prostaglandin (Sigma, prostaglandin E2, # P5640) final concentrations dispensed throughout the plate. Enzyme: 20 nM HPGD final concentration in columns 1, 2, 5-48. Column 1 and 2 is neutral (100% activity). A titration of control inhibitor GW5074 (G6416 Sigma-Aldrich, St. Louis, MO) top concentration 10 mM in DMSO, then 1:2 dilution for a total of 16 concentrations in duplicate) was pin-transferred into column 2. Assay Steps: Three uL of enzyme were dispensed to 1536-well Greiner black solid bottom plates. Compounds and control inhibitor (23 nL) were transferred via Kalypsys PinTool. The plates were incubated for 15 min at room temperature, and then 1 uL of substrate/cofactor solution was added to start the reaction. The plates were immediately transferred to and read 5 times every 30 seconds on ViewLux High-throughput CCD imager (Perkin-Elmer) using 360 nm excitation and 450 nm emission fluorescence protocol. The fluorescence intensity difference between the last and the first time points was used to compute reaction progress.
In general terms: Quantitative high-throughput screening tests each substance at several concentrations.
Take `Cc1ccc(/C(N)=N/OC(=O)COc2ccc(Cl)c(C)c2)cc1`: the activity change, negative = inhibition is -14.6%.

As to `O=C(CCl)NNc1cccc(Cl)n1`, the Potency is 28.2 µM (active).

For `N#C/C(=C/c1cccc([N+](=O)[O-])c1)c1nnc2n1CCCCC2`, the Potency was 20 µM (active).

`O=C(CSc1nnc(-c2cccs2)n1-c1ccccc1)NCc1ccco1`: the activity change, negative = inhibition is -2.44%.

As for `COC(=O)C1=C(C)N(C)C(=S)NC1c1ccccc1` (stereo unspecified), the activity change, negative = inhibition is -10.8%.

Turning to `CCOc1ccc(-n2c(N)c(C(=O)NCC3CCCO3)sc2=S)cc1` (stereo unspecified), the Potency was 8.91 µM (active).

For `C=C(C)c1cccc(C(C)(C)NC(=O)NC2CCCC2)c1`, the activity change, negative = inhibition was -3.62%.

As to `C[C@H]1Cc2c(COc3ccccc3)nc3c(c2CO1)CN(C(=O)Nc1cccc(C#N)c1)CC3`, the activity change, negative = inhibition is 0.277%.

As for `O=C1c2cccc3cc(Br)cc(c23)C(=O)N1Nc1ccccc1`, the activity change, negative = inhibition was -5.3%.

`C=CCn1c(CCNC(=O)c2cccs2)n[nH]c1=S`: the activity change, negative = inhibition was -27.1%.

In the case of `COc1cc2c(cc1OC)C(Nc1ccc(S(N)(=O)=O)cc1)=NC(C)(C)C2`, the activity change, negative = inhibition is -7.98%.

Turning to `O=C(COC(=O)c1ccc(Cl)nc1)NCc1ccc2c(c1)OCO2`, the activity change, negative = inhibition is -9.81%.

As to `Cc1cc(C)cc(NC(=S)NCc2ccc(F)cc2)c1`, the activity change, negative = inhibition is -19.9%.

Take `O=C(COC(=O)c1cc(-c2cccs2)nn1-c1ccccc1)Nc1cc([N+](=O)[O-])ccc1Cl`: the activity change, negative = inhibition is -0.873%.

On to `CCOC(=O)NC(=O)C(=CNc1cccc(OC)c1)C(=O)NC(=O)OCC`, for which the activity change, negative = inhibition is -21.8%.

As to `Oc1c(C=Nc2cccc3nsnc23)ccc2ccccc12`, the Potency is 25.1 µM (active).

As to `Cc1onc(-c2c(Cl)cccc2Cl)c1C(=O)c1c[nH]c(C(=O)NC2CC2)c1`, the activity change, negative = inhibition is -1.05%.

Consider `COc1ccc(C)cc1NC(=O)C(OC(=O)c1cccc(S(=O)(=O)N(C)c2ccccc2)c1)c1ccccc1` (stereo unspecified), for which the activity change, negative = inhibition is -17.6%.

For the compound `COc1ccc(-n2c(C)cc(C(=O)CN3C(=O)NC4(CCc5ccccc54)C3=O)c2C)cc1` (stereo unspecified), the activity change, negative = inhibition is -8.92%.

As to `CCSc1ccccc1C(=O)NCc1ccc(OC)cc1`, the Potency is 2.51 µM (active).

Regarding `Cc1ccccc1Cn1nc(C)c(NC(=O)C(F)(F)F)c1C`, the activity change, negative = inhibition is 0.212%.

In the case of `COc1ccc(Cn2nnc3c(=O)[nH]c(C4CCN(C(=O)c5ccccc5Cl)CC4)nc32)cc1`, the Potency is 7.94 µM (active).

Turning to `COc1ccc(NC(=S)NCC2CCN(c3ccc(OC)cc3)C2)cc1` (stereo unspecified), the activity change, negative = inhibition was -3.49%.

For the compound `O=c1ccn(Cc2ccccc2Cl)cc1`, the activity change, negative = inhibition was 0.459%.

Take `CCCN(CC1COc2ccccc2O1)C(=S)Nc1ccc(C)cc1` (stereo unspecified): the activity change, negative = inhibition was -7.28%.

With `COC(=O)c1ccc(NC(=O)Nc2ccc(C)cc2)cc1`, the activity change, negative = inhibition is -17.3%.
